Structures are written as SMILES. In all, about 52,000 compounds went through this assay and about 4,300 (8.3%) were called active. The sample as a whole holds a higher share of actives than the screen did. A number with no mark means an inactive call. Rule as the data show it: active = survival mostly below about 52% (no sharp cut-off); inactive = mostly above about 56%.

This assay has as its system DeltatarO mutant. The assay can be described thus: S. aureus survival, RN4220 and DeltatarO strains – OD600, teichoic acid synthesis inhibitors, primary screen (AID 463173). Conditions: S. aureus RN4220 wild type/DeltatarO growth, OD600, 18 h, stronger effect = lower value, screened at 18.75 µg/mL (by protocol).
Regarding `O=C1CCCN1c1ccc(S(=O)(=O)N2CCCCC2)cc1`, the survival is 93%.
Take `Cc1cc2nc(N(Cc3cccnc3)C(=O)c3ccc(Cl)s3)sc2cc1C`: the survival was 32% (active).
Then `CCCn1cnc2cc(NCc3ccccc3OCC)ccc21`, with 35% (active).
For the compound `Cc1c(C(=O)OCc2ccccc2)[nH]c2c1C(=O)CC(c1ccc(C(C)(C)C)cc1)C2` (stereo not drawn), the survival was 91%.
Next, `Cc1cc(Nc2cccc(C(F)(F)F)c2)nc2ccc(NC(=O)c3ccc(N(C)C)cc3)cc12`: 55%.
Next, `O=C(Cn1ncc2c(=O)oc3ccccc3c21)NCc1ccc(Cl)cc1`: 86%; `COC(=O)c1ccc(NS(=O)(=O)c2ccc3[nH]c4c(c3c2)CCCC4)cc1`: 6% (active).
With `COc1ccc(NC(=O)Cn2c(=O)n(Cc3ccccc3)c(=O)c3oc4ccccc4c32)cc1Cl`, the survival is 85%.
Next, `Cc1ccc(Nc2nnc(-c3ccc(C)c(S(=O)(=O)N4CCN(C)CC4)c3)c3ccccc23)cc1`: 80%; `O=C(CN(c1ccc2c(c1)OCCO2)S(=O)(=O)c1ccccc1)NCc1ccco1`: 85%.
Next, `Cc1cc(C)c(NC(=O)C(C)n2c(=O)cc(C)c3c(C)nn(-c4ccccc4)c32)c(C)c1` (stereo not drawn): 81%.
Turning to `CN(C1CCCCC1)S(=O)(=O)c1ccc(C(=O)Nc2sc3c(c2C(N)=O)CC(C)(C)NC3(C)C)cc1`, the survival is 84%.
Regarding `CCSc1ncc(Cl)c(C(=O)N2CCN(c3ccc(OC)cc3)CC2)n1`, the survival was 83%.
Consider `Cc1cccc(N(C)c2nc3ccccc3c3nnc(C)n23)c1`, for which the survival was 118%.
Next, `COc1ccc(OC)c(NC(=O)c2c(NCc3ccc(C)o3)sc3c2CCC(C)C3)c1` (stereo not drawn): 52% (active).
Regarding `Cc1ccc(-n2c(=O)c3oc4ccccc4c3n(CC(=O)Nc3ccccc3)c2=O)cc1C`, the survival is 54%.
Consider `O=C(Nc1ccc(Cl)cc1)C1CCN(S(=O)(=O)c2ccc(Br)s2)CC1`, for which the survival is 47% (active).
Then `COC(=O)C1=C(c2ccccc2)c2ccccc2S(=O)(=O)N1CC(=O)Nc1ccccc1Cl`, with 37%; and `O=C(Cn1c(=O)n(Cc2ccco2)c(=O)c2oc3ccccc3c21)Nc1ccc(F)c(Cl)c1`, with 44% (active).
Then `CC(=O)c1ccc(NS(=O)(=O)c2c(C)nc3scc(C)n3c2=O)cc1`, with 88%; and `Cc1cc(C)c2c(n1)SCCN2C(=O)Nc1ccc(C(=O)Nc2cc(Cl)ccc2C)cc1`, with 97%; and `CCN(CC)C(C)C#Cc1ccccc1` (stereo not drawn), with 95%.
On to `CCOc1ccc(NC(=O)CSc2nnc(-c3ccc(OCC)cc3)o2)cc1`, for which the survival is 94%.
`COc1cc(-c2noc(CN3CCN(c4cccc(Cl)c4)CC3)n2)cc(OC)c1OC`: the survival was 77%.
Then `COc1ccc(CC(=O)Nc2cc(-c3cn4cccnc4n3)ccc2OC)cc1`, with 91%; and `Cc1ccc(C)c(N2CCN(C(=O)c3cc4cc5ccc(C)cc5nc4s3)CC2)c1`, with 95%; and `Cc1cccc(NC(=O)CC2Nc3cccc4cccc(c34)NC2=O)c1` (stereo not drawn), with 64%.
Turning to `CCc1ccc(NCc2cc3ccc(OC)cc3n(CC(=O)Nc3c(C)cc(C)cc3C)c2=O)cc1`, the survival was 76%.

Source of the values: PubChem BioAssay AID463173 (ICCB-Longwood Screening Facility, Harvard Medical School, 2010).
